The list is not random: actives were taken first. Their share in the collection is about 6.2%.
S2 tox: cell viability loss in ATXN counter-screen; AID 651635; 0.49% of 400,000 active; Potency, µM (titrated, usually from 56.7 µM), most hits filed as cytotoxic; S2 cells (HEK-293 line with an ATXN2-luciferase reporter) viability, CellTiter-Fluor protease fluorescence, 24 h; note: nearly all actives have a fitted effect of over 40% in size
HT1080NT lethal: kills 2HG-producing HT-1080-NT fibrosarcoma cells. HT-1080-NT fibrosarcoma viability, CellTiter-Glo ATP luminescence, 48 h. 1.6% of 360,000 active. Potency, µM (series often up to 46.1 µM), for inactives: at the highest dose activity, negative = less viability, most hits filed as cytotoxic;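 note: NT is the 2HG producing partner of a matched IDH1 knockdown line; 0% = DMSO-treated cells and -100% = media-only wells without cells; nearly all actives have a fitted effect of over 55% in size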
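Fibrosarcoma NT cells, 750 per well in 5% FBS RPMI, were exposed to compound for 48 hours. Viability: CellTiter-Glo luminescence.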
ATXN2 expr inh: reduces ATXN2 reporter expression in HEK-293 cells; Potency, µM (series often up to 57 µM), inactives show at the highest dose activity change, negative = inhibition, hits mostly inhibitors; 0.72% of 360,000 active; AID 1745845; HEK-293 ATXN2-luciferase reporter, luminescence, 24 h; note: % is set by controls: 0 for no effect and ±100 for the full control effect; nearly all actives have a fitted effect of over 55% in size
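qHTS (up to 57 uM final) was run with 24 h compound exposure of reporter cells at 37 °C. Each well was multiplexed: SteadyGlo luminescence measured ATXN2-luciferase expression after a fluorogenic Gly-Phe-AFC viability readout (25 uM final).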
KB-V1 MDR tox: KB-V1 MDR subline cytotoxicity; KB-V1 MDR cells viability, CellTiter-Glo, 72 h; Potency, µM (doses to about 46.1 µM), usual class: cytotoxic; 3.4% of 400,000 active; AID 1347076; note: % is set by controls: 0 for no effect and ±100 for the full control effect; nearly all actives have a fitted effect of over 60% in size
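Following 72 h at 37 degrees C with compound, KB-V1 cell viability was read by CellTiter-Glo luminescence, medium being phenol-red-free DMEM plus 10% FBS; concentration-response parameters came from normalized, curve-fitted qHTS data.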
KB-3-1 cytotox: KB-3-1 parental cell cytotoxicity | Potency, µM (series often up to 46.1 µM), hits mostly cytotoxic | KB-3-1 viability, CellTiter-Glo ATP luminescence, 72 h | 1.4% of 400,000 active | AID 1347075; note: % is set by controls: 0 for no effect and ±100 for the full control effect; nearly all actives have a fitted effect of over 60% in size
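Here the drug-naive KB-3-1 line serves as comparator for MDR sub-line selectivity; cells received compound titrations, 72 h at 37 °C, then CellTiter-Glo readout.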
HT1080 IDH1KD tx: HT-1080 IDH1 knockdown cell toxicity (counter line). HT-1080 IDH1 knockdown viability, ATP luminescence, 48 h. Potency, µM (titrated, usually from 46.1 µM), for the others: at the highest dose activity, negative = toxicity, actives largely listed as cytotoxic. 2% of 360,000 active. AID 686971;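 note: 0% = DMSO wells and -100% = cell-free medium wells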
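% activity derives from luminescence (CellTiter-Glo), normalised to DMSO and no-cell wells. HT-1080-IDH1KD cells, 750/well, had 48 h compound exposure at 37 °C.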
The depositor's hits bear a star; [ ] = remark or other dose. Calls come from the whole dose curve; as a rule, active = well fitted curve in the direction sought with a large enough effect; inconclusive = small, poorly fitted or top-dose-only effect, or another doubt; inactive = no such curve, though single readings can be large; an effect the other way counts as inactive or inconclusive. Potency is the fitted concentration of half-maximal effect.

For COc1ccc(/C=N/Nc2nc3ccccc3[nH]2)cc1OC the results were S2 tox inactive, HT1080NT lethal -16%, ATXN2 expr inh 45%, KB-V1 MDR tox inconclusive, KB-3-1 cytotox inactive and HT1080 IDH1KD tx -23%.
Screening O=C(C1CCCN(S(=O)(=O)c2ccccc2[N+](=O)[O-])C1)N1CCN(c2ccccc2)CC1 (configuration not stated) returned S2 tox inconclusive, HT1080NT lethal 1%, ATXN2 expr inh -9%, KB-V1 MDR tox 5.8µM*, KB-3-1 cytotox inactive and HT1080 IDH1KD tx 12%.
Screening Cc1sccc1Br returned S2 tox inactive and ATXN2 expr inh 5%.
COC(=O)c1c(OCc2ccccn2)cc(=O)n2c1CCN(C(=O)c1n[nH]c3c1CCCC3)CC2 was read as S2 tox inactive.
For Cc1ccc(N2C(=O)N(CC(=O)c3cc(C)ccc3C)C(=O)C2C)cc1 (configuration not stated) the results were S2 tox inactive, HT1080NT lethal -3%, ATXN2 expr inh -8%, KB-V1 MDR tox 16µM*, KB-3-1 cytotox inconclusive and HT1080 IDH1KD tx 10%.
Screening Cc1cnc(-n2ncc(C(=O)NCC(C)(C)N3CCOCC3)c2C(C)C)nc1-c1ccc(F)cc1 returned S2 tox inactive.
`COc1ccc(-n2c(SCC(=O)Nc3ccc([N+](=O)[O-])cc3OC)nc3ccccc32)cc1` gave S2 tox inactive, HT1080NT lethal -2%, ATXN2 expr inh -10%, KB-V1 MDR tox inactive, KB-3-1 cytotox inactive and HT1080 IDH1KD tx 0%.
For CCCCc1ccc(NC(=O)CSC2=C(C#N)C(c3ccco3)C3=C(CCCC3=O)N2)cc1 (configuration not stated) the results were S2 tox inactive, HT1080NT lethal inconclusive, ATXN2 expr inh -5%, KB-V1 MDR tox inactive, KB-3-1 cytotox inconclusive and HT1080 IDH1KD tx inconclusive.
Screening Cn1c(=O)c(C(=O)Nc2ccccn2)c(O)c2ccccc21 returned S2 tox inconclusive, HT1080NT lethal -12%, ATXN2 expr inh -35%, KB-V1 MDR tox 2.3µM*, KB-3-1 cytotox 18µM* and HT1080 IDH1KD tx -11%.
c1ccc2c(C3=NNC(=NC4CCCCC4)SC3)c[nH]c2c1 was read as S2 tox inactive, HT1080NT lethal inconclusive, ATXN2 expr inh 10%, KB-V1 MDR tox inactive, KB-3-1 cytotox inactive and HT1080 IDH1KD tx inconclusive.
Screening O=C(O)c1ccc(CN(c2ccccn2)S(=O)(=O)c2ccccc2)cc1 returned S2 tox inactive, HT1080NT lethal 7%, ATXN2 expr inh -9%, KB-V1 MDR tox inactive, KB-3-1 cytotox inactive and HT1080 IDH1KD tx 4%.
CN(Cc1ccc(-n2cccn2)cc1)C(=O)c1cnn2c1NC(c1ccco1)CC2C(F)(F)F (configuration not stated) was read as S2 tox inactive, HT1080NT lethal -8%, ATXN2 expr inh 23%, KB-V1 MDR tox 4.6µM*, KB-3-1 cytotox inconclusive and HT1080 IDH1KD tx -7%.
Screening CCCc1c(C)[nH]c2ccccc2c1=O returned S2 tox inactive, HT1080NT lethal 16%, ATXN2 expr inh 1%, KB-V1 MDR tox inactive, KB-3-1 cytotox inactive and HT1080 IDH1KD tx 16%.
Screening Cc1ccc(NC(=O)c2cc3cccc([N+](=O)[O-])c3[nH]2)cc1 returned S2 tox inactive, HT1080NT lethal -6%, ATXN2 expr inh 78%, KB-V1 MDR tox inactive, KB-3-1 cytotox inactive and HT1080 IDH1KD tx -5%.
O=S(=O)(c1ccc(Cl)cc1Br)N1CCCCC1 was read as S2 tox inactive, HT1080NT lethal 0%, ATXN2 expr inh -13%, KB-V1 MDR tox 18µM*, KB-3-1 cytotox inconclusive and HT1080 IDH1KD tx -29%.
Screening Cc1cccc(N2CCN(C(=O)c3ccccn3)CC2C)c1 (configuration not stated) returned S2 tox inconclusive, HT1080NT lethal inconclusive, ATXN2 expr inh -5%, KB-V1 MDR tox inconclusive, KB-3-1 cytotox inactive and HT1080 IDH1KD tx 17%.
Screening CC(=O)c1cccc(NC(=O)CN(c2cc(C)cc(C)c2)S(=O)(=O)c2c(C)noc2C)c1 returned S2 tox inconclusive, ATXN2 expr inh inconclusive, KB-V1 MDR tox inactive and KB-3-1 cytotox inactive.
Screening Fc1ccc(COc2ccc(Br)cc2CNCc2ccncc2)cc1 returned S2 tox inactive, HT1080NT lethal -19%, ATXN2 expr inh -29%, KB-V1 MDR tox 2.9µM*, KB-3-1 cytotox inactive and HT1080 IDH1KD tx inconclusive.
`Cc1ccc(S(=O)(=O)N(CC(=O)Nc2ccc(Cl)c([N+](=O)[O-])c2)C2CCCCC2)cc1` gave S2 tox inactive, HT1080NT lethal -1%, ATXN2 expr inh 2%, KB-V1 MDR tox 4.6µM*, KB-3-1 cytotox inconclusive and HT1080 IDH1KD tx -23%.
For C=CCOc1c(Cl)cc(CNc2ccc(N(C)C)cc2)cc1OC the results were S2 tox inconclusive, HT1080NT lethal -15%[9.24 µM], ATXN2 expr inh 27%, KB-V1 MDR tox 5.2µM*, KB-3-1 cytotox inconclusive and HT1080 IDH1KD tx 16µM*.
For COc1ccc(N2CCC(CNC(=S)Nc3cc(C)cc(C)c3)C2)cc1 (configuration not stated) the results were S2 tox inactive, HT1080NT lethal inconclusive, ATXN2 expr inh inconclusive, KB-V1 MDR tox inactive, KB-3-1 cytotox inactive and HT1080 IDH1KD tx inconclusive.
O=C(NCC1CCN(C(=O)c2ccc([N+](=O)[O-])cc2)CC1)c1ccc([N+](=O)[O-])cc1 was read as HT1080NT lethal -7%, ATXN2 expr inh -17%, KB-V1 MDR tox inconclusive, KB-3-1 cytotox inactive and HT1080 IDH1KD tx 6%.
For Cc1cccc(NC(NC(=O)c2ccccc2[N+](=O)[O-])C(Cl)(Cl)Cl)c1 (configuration not stated) the results were S2 tox inconclusive, HT1080NT lethal 10%, ATXN2 expr inh 2%, KB-V1 MDR tox 23µM*, KB-3-1 cytotox inactive and HT1080 IDH1KD tx 0%.
`CC(=O)Nc1ccc(S(=O)(=O)N2CCN(c3nc(NC4CCCC4)c4ccccc4n3)CC2)cc1` gave HT1080NT lethal 18µM*, ATXN2 expr inh inconclusive, KB-V1 MDR tox inconclusive, KB-3-1 cytotox inconclusive and HT1080 IDH1KD tx inconclusive.
`COc1cc(C2C(C#N)=C(C)NC3=C2C(=O)c2ccccc23)cc(OC)c1OC` (configuration not stated) gave S2 tox inconclusive, HT1080NT lethal 0.89µM*, ATXN2 expr inh -8%, KB-V1 MDR tox inconclusive, KB-3-1 cytotox 2.1µM* and HT1080 IDH1KD tx 0.79µM*.

Bioassay records from PubChem BioAssay.
